Compounds without any hit were thinned out: in the full panel of roughly 83,000, 20% have a hit.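 Plates (96-well) were seeded with cells, treated with compound at one concentration, and incubated for 48 hours before percent growth was determined.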 The source made the active and inactive calls. The calls were made as follows: active = growth percent below 10; inactive = the rest.
Experiments:
Assay in all cases: NCI-60 one-dose screen, 48 h (100 = growth as untreated, 0 = no growth, -100 = all killed)
Settings in all cases: 10 µM unless noted
DU-145 prostate = test system: DU-145 prostate
K-562 leukemia = test system: K-562 leukemia
MALME-3M melanoma = test system: MALME-3M melanoma
MDA-MB-231 breast = test system: MDA-MB-231 breast
RXF 393 renal = test system: RXF 393 renal
SF-268 CNS = test system: SF-268 CNS
SF-295 CNS = test system: SF-295 CNS
SF-539 CNS = test system: SF-539 CNS
UACC-257 melanoma = test system: UACC-257 melanoma
M14 melanoma = test system: M14 melanoma

Measured: growth

CN(C)[C@@H]1C(=O)C(C(N)=O)=C(O)[C@@]2(O)C(=O)C3=C(O)c4c(O)cc(CN5CCc6ccccc6C5)c(Cl)c4C[C@H]3C[C@@H]12
active: DU-145 prostate -92.2% | K-562 leukemia -73.6% | MALME-3M melanoma -52.5% | MDA-MB-231 breast -74.4% | RXF 393 renal -82.2% | SF-268 CNS -74.9% | SF-295 CNS -88.9% | SF-539 CNS -84.6% | UACC-257 melanoma -62% | M14 melanoma -71.2%

COc1ccc(/C=C(/C(=O)N2CCN(Cc3ccccc3)CC2)c2cc(OC)c(OC)c(OC)c2)cc1O
inactive: DU-145 prostate 82.3% | K-562 leukemia 23.1% | MALME-3M melanoma 65.8% | MDA-MB-231 breast 76.9% | RXF 393 renal 62.3% | SF-268 CNS 72.6% | SF-295 CNS 82.8% | SF-539 CNS 55.7% | UACC-257 melanoma 54.7% | M14 melanoma 38%

COc1ccc(/C=C/C(=O)C(CC2CCC2)C(=O)/C=C/c2ccc(OC)c(OC)c2)cc1OC
active: DU-145 prostate -23% | K-562 leukemia 1.54% | MALME-3M melanoma -13.6% | MDA-MB-231 breast 6.65% | RXF 393 renal -72.5% | SF-268 CNS 2.31% | SF-295 CNS -16.6% | SF-539 CNS -38.2% | UACC-257 melanoma -16.7% | M14 melanoma 5.19%

Nc1cc(N)nc(SCC(=O)O)n1
inactive: DU-145 prostate 104% | K-562 leukemia 101% | MALME-3M melanoma 103% | MDA-MB-231 breast 95.4% | RXF 393 renal 115% | SF-268 CNS 101% | SF-295 CNS 106% | SF-539 CNS 102% | UACC-257 melanoma 84.8% | M14 melanoma 102%

NC(N)=NC(N)=Nc1cc2ccccc2c2ccccc12
active: K-562 leukemia 5.89% | MALME-3M melanoma -8.45% | M14 melanoma -33.4%
inactive: DU-145 prostate 56.3% | MDA-MB-231 breast 15.6% | RXF 393 renal 36.3% | SF-268 CNS 48% | SF-295 CNS 53.3% | SF-539 CNS 59.9% | UACC-257 melanoma 74.4%

COc1cc(-c2csc(NC(=O)Nc3cc(Cl)cc(Cl)c3)n2)cc(OC)c1OC
active: DU-145 prostate -15.6% | MALME-3M melanoma -31.5% | MDA-MB-231 breast -14.5% | SF-295 CNS -46.1% | M14 melanoma -6.33%
inactive: K-562 leukemia 32.4% | RXF 393 renal 15.6% | SF-268 CNS 27.7% | SF-539 CNS 46.4% | UACC-257 melanoma 56.7%

Cc1nnc(/N=C2\NC(=O)/C(=C/c3ccc(N(C)C)cc3)S2)s1
inactive: DU-145 prostate 84% | K-562 leukemia 49.7% | MALME-3M melanoma 56.9% | MDA-MB-231 breast 103% | RXF 393 renal 76.9% | SF-268 CNS 73% | SF-295 CNS 47.9% | SF-539 CNS 83.7% | UACC-257 melanoma 83.3% | M14 melanoma 51.1%

Cc1nccc2c3ccc(OCc4cn(-c5ccc(Br)cc5)nn4)cc3n(CC(C)C)c12
inactive: DU-145 prostate 76% | K-562 leukemia 14.8% | MALME-3M melanoma 51.1% | MDA-MB-231 breast 46.9% | RXF 393 renal 46.1% | SF-268 CNS 68.4% | SF-295 CNS 40% | SF-539 CNS 61.4% | UACC-257 melanoma 27.3% | M14 melanoma 42.6%

COc1cc(C(=O)N2CCN(c3ccccc3OC)CC2)c(NC(=O)c2cnccn2)cc1OCc1ccccc1
inactive: DU-145 prostate 104% | K-562 leukemia 10.8% | MALME-3M melanoma 115% | MDA-MB-231 breast 73.1% | RXF 393 renal 113% | SF-268 CNS 114% | SF-295 CNS 97.5% | SF-539 CNS 88.9% | UACC-257 melanoma 78% | M14 melanoma 98.4%

C#C[C@@]1(O)[C@@H](CO)O[C@@H](n2ccc3c(N)ncnc32)[C@@H]1O
active: DU-145 prostate 3.75% | K-562 leukemia 4.79% | MALME-3M melanoma -13.2% | MDA-MB-231 breast -14.7% | RXF 393 renal -33.6% | SF-268 CNS 9.98% | SF-295 CNS 5.82% | SF-539 CNS 8.04% | M14 melanoma -38.6%
inactive: UACC-257 melanoma 17.3%

CCOc1ccccc1C(=O)/C=C/c1cc2ccccc2[nH]c1=O
active: DU-145 prostate -37% | K-562 leukemia 5.07% | MALME-3M melanoma -39% | MDA-MB-231 breast -52.8% | RXF 393 renal -69.4% | SF-268 CNS -10.8% | SF-295 CNS 1.85% | SF-539 CNS -29.9% | UACC-257 melanoma -9.05% | M14 melanoma -20.4%

COc1cc(C2=NN(C(C)=O)C(c3cccc(Nc4ccnc5cc(C(F)(F)F)ccc45)c3)C2)cc(OC)c1OC (stereo not given)
inactive: DU-145 prostate 55% | K-562 leukemia 36.8% | MALME-3M melanoma 78.9% | MDA-MB-231 breast 66.1% | RXF 393 renal 55.3% | SF-268 CNS 52.6% | SF-295 CNS 53.8% | SF-539 CNS 76.6% | UACC-257 melanoma 79% | M14 melanoma 29.7%

CC(=O)c1c(OCC#N)ccc2c(C)cc(=O)oc12
inactive: DU-145 prostate 114% | K-562 leukemia 69% | MALME-3M melanoma 116% | MDA-MB-231 breast 104% | RXF 393 renal 106% | SF-268 CNS 110% | SF-295 CNS 125% | SF-539 CNS 105% | UACC-257 melanoma 133% | M14 melanoma 102%

O=C1CCC23OC(c4ccccc4N12)C(O)C(O)C3O (stereo not given)
inactive: DU-145 prostate 107% | K-562 leukemia 90.4% | MALME-3M melanoma 91.6% | MDA-MB-231 breast 103% | RXF 393 renal 113% | SF-268 CNS 96.6% | SF-295 CNS 110% | SF-539 CNS 101% | UACC-257 melanoma 102% | M14 melanoma 100%

Cc1ccc(C(=O)/C(=C/c2ccc([N+](=O)[O-])cc2)S(=O)Cc2ccccc2)cc1 (stereo not given)
inactive: SF-268 CNS 35.8% | SF-295 CNS 82.3% | UACC-257 melanoma 65.9%
active: DU-145 prostate 4.09% | K-562 leukemia 4.71% | MALME-3M melanoma -13.8% | MDA-MB-231 breast -2.07% | RXF 393 renal -81.6% | SF-539 CNS -43.5% | M14 melanoma -26.1%

COc1ccc(-n2nc(C(=O)NCC(=O)O)nc2-c2ccccc2)cc1
inactive: DU-145 prostate 111% | K-562 leukemia 93.4% | MALME-3M melanoma 92.4% | MDA-MB-231 breast 108% | RXF 393 renal 120% | SF-268 CNS 99.3% | SF-295 CNS 107% | SF-539 CNS 97.2% | UACC-257 melanoma 97.1% | M14 melanoma 102%

CSc1cccc(NC(=O)Nc2nc3c(C)cccc3s2)c1
inactive: DU-145 prostate 114% | K-562 leukemia 89.8% | MALME-3M melanoma 93.5% | MDA-MB-231 breast 116% | RXF 393 renal 104% | SF-268 CNS 104% | SF-295 CNS 97.3% | SF-539 CNS 89.3% | UACC-257 melanoma 98.7% | M14 melanoma 98%

O=C(Nc1cc(Br)ccn1)c1cc2cc(Nc3nc(-c4ccccc4)nc4ccccc34)ccc2oc1=O
inactive: DU-145 prostate 111% | K-562 leukemia 88.6% | MALME-3M melanoma 117% | MDA-MB-231 breast 118% | RXF 393 renal 133% | SF-268 CNS 112% | SF-295 CNS 108% | SF-539 CNS 105% | UACC-257 melanoma 112% | M14 melanoma 102%

O=C(/C(=C/c1ccc([N+](=O)[O-])cc1)SCc1ccccc1)c1ccc(Cl)cc1
inactive: DU-145 prostate 79.3% | MALME-3M melanoma 85.3% | MDA-MB-231 breast 54.8% | RXF 393 renal 67.3% | SF-268 CNS 86.5% | SF-295 CNS 90.3% | SF-539 CNS 94.3% | UACC-257 melanoma 90.2% | M14 melanoma 67.3%
active: K-562 leukemia 5.41%

O=c1c2ccccc2oc2ccc(OCCCCCCN3CCCCCC3)cc12
inactive: DU-145 prostate 65.6% | MDA-MB-231 breast 43.7% | RXF 393 renal 36.8% | SF-268 CNS 61.7% | SF-295 CNS 38.9% | SF-539 CNS 54.9%
active: K-562 leukemia 2.32% | MALME-3M melanoma -47.2% | UACC-257 melanoma 2.49% | M14 melanoma -32%

CCCn1c2cc(OCc3cn(-c4ccc(Br)cc4)nn3)ccc2c2ccnc(C)c21
inactive: DU-145 prostate 90.2% | K-562 leukemia 35.4% | MALME-3M melanoma 87.1% | MDA-MB-231 breast 50.5% | RXF 393 renal 51% | SF-268 CNS 88% | SF-295 CNS 65.6% | SF-539 CNS 36.4% | UACC-257 melanoma 53.3% | M14 melanoma 67.5%

CC(=O)c1cc2c(N)c(C(=O)Nc3ccccn3)sc2nc1C
inactive: DU-145 prostate 90.8% | K-562 leukemia 97.6% | MALME-3M melanoma 90.1% | MDA-MB-231 breast 87.1% | RXF 393 renal 86.4% | SF-268 CNS 93% | SF-295 CNS 71.6% | SF-539 CNS 84.9% | UACC-257 melanoma 86.4% | M14 melanoma 54.9%

CC(C)C[C@H](C(=O)O)N(C)C(=O)[C@@H]1CCCN1C(=O)[C@H](C)OC(=O)[C@H](CCC(N)=O)NC(=O)[C@@H]1CCC(=O)N1
inactive: DU-145 prostate 106% | K-562 leukemia 93.2% | MALME-3M melanoma 109% | MDA-MB-231 breast 108% | RXF 393 renal 135% | SF-268 CNS 97.4% | SF-295 CNS 93.7% | SF-539 CNS 97.7% | UACC-257 melanoma 95.2% | M14 melanoma 99.9%

COC(=O)/C=C1\SC(=Nc2cccc(Cl)c2)N(CCc2c[nH]c3ccccc23)C1=O
inactive: DU-145 prostate 54.5% | K-562 leukemia 24.3% | MALME-3M melanoma 45.9% | MDA-MB-231 breast 39.5% | RXF 393 renal 44.8% | SF-268 CNS 49.5% | SF-295 CNS 55.1% | SF-539 CNS 69.9% | UACC-257 melanoma 37.1% | M14 melanoma 42.4%

O=C(Nc1nc(-c2ccccc2)cs1)c1cc(-c2ccc(Br)cc2)nc2ccccc12
inactive: DU-145 prostate 68.7% | K-562 leukemia 24.3% | MALME-3M melanoma 112% | MDA-MB-231 breast 57.8% | RXF 393 renal 65.7% | SF-268 CNS 53.8% | SF-295 CNS 49.9% | SF-539 CNS 63% | UACC-257 melanoma 56% | M14 melanoma 75.3%

C=C1C(=O)O[C@H]2[C@H]1CC/C(COC(=O)n1ccnc1)=C\CC[C@@]1(C)O[C@@H]21
inactive: DU-145 prostate 96.8% | K-562 leukemia 86.7% | MALME-3M melanoma 90.8% | MDA-MB-231 breast 95.9% | RXF 393 renal 102% | SF-268 CNS 110% | SF-295 CNS 100% | SF-539 CNS 102% | UACC-257 melanoma 90.7% | M14 melanoma 84.3%

COc1cc2c(Nc3ccc(NC(=O)Nc4ccc(Cl)c(C(F)(F)F)c4)c(Cl)c3)ncnc2cc1OCCCN1CCN(C)CC1
inactive: SF-268 CNS 20.2% | UACC-257 melanoma 54.6%
active: DU-145 prostate 2.84% | K-562 leukemia -61% | MALME-3M melanoma -50.8% | MDA-MB-231 breast -60.2% | RXF 393 renal -40.5% | SF-295 CNS -67.3% | SF-539 CNS -77.9% | M14 melanoma 0.0561%

— PubChem BioAssay (NCI)
